# Measured values as given in the supplement of paper PMC10849652.
# The full data set covers some 7,900 targets. This sample favours those with a hit. About 0.6% of all pairs of compound and target were hits. A number with no mark means an inactive call.
# How the values were obtained:
# Experiment in all cases: log2 fold change, soluble protein after heating vs DMSO (PISA); higher = thermal stabilisation; K562 cells, 10 uM, 30 min; active = over 0.2 and 3.5 SD of the protein, either way, in both replicates (recomputed)
# [1] = compound: Cc1ccc(NC(=O)c2ccc(CN3CC[C@H](N(C)C)C3)c(C(F)(F)F)c2)cc1Nc1nccc(-c2cncnc2)n1 [bafetinib]
# Outline: (§1)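 K562 cells at 2×10^6 cells/mL were given 10 μM compound for 30 min. Aliquots then went through 3 min of heating across 48°C-58°C, were pooled, and were extracted in PBS with 0.5% NP-40 at 4°C, and the supernatant after 21,000xg for 90 min was quantified by TMTpro 16plex LC-MS/MS with channel sums equalised. Thermal stability relative to control samples, from duplicates, is given as log2 fold change.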
# [2] = compound: Cc1cccc(CC(=O)N2CCc3c2ccc(-c2cn(C)c4ncnc(N)c24)c3F)n1
# Outline: as §1
# [3] = compound: Cc1cn(-c2cc(NC(=O)c3ccc(C)c(Nc4nccc(-c5cccnc5)n4)c3)cc(C(F)(F)F)c2)cn1 [nilotinib]
# Outline: as §1
# [4] = compound: Cc1nc(Nc2n[nH]c3c2CN(C(=O)N[C@H](CN(C)C)c2ccccc2)C3(C)C)c2sccc2n1
# Outline: as §1
# [5] = compound: Cc1nc(Nc2ncc(C(=O)Nc3c(C)cccc3Cl)s2)cc(N2CCN(CCO)CC2)n1 [dasatinib]
# Outline: as §1
# [6] = compound: Cc1ncc(-c2ccnc(Nc3ccc(S(C)(=O)=O)cc3)n2)n1C(C)C
# Outline: as §1
# [7] = compound: Cn1cc(-c2ccc3c(c2)CCN3C(=O)Cc2cccc(C(F)(F)F)c2)c2c(N)ncnc21
# Outline: as §1
# [8] = compound: Cn1cc(-c2ccc3nnc(C(F)(F)c4ccc5ncccc5c4)n3n2)cn1
# Outline: as §1
# [9] = compound: Cn1cncc1[C@@](N)(c1ccc(Cl)cc1)c1ccc2c(c1)c(-c1cccc(Cl)c1)cc(=O)n2C [tipifarnib]
# Outline: as §1
# [10] = compound: FC(F)(F)c1ccc(/C=C/c2nc(COc3ccc(CCCCn4ccnn4)cc3)co2)cc1 [mubritinib]
# Outline: as §1
# [11] = compound: NC(=O)Nc1cc(-c2cccc(F)c2)sc1C(=O)N[C@H]1CCCNC1
# Outline: as §1
# [12] = compound: NC(=O)c1cnc(N[C@@H]2CCCC[C@@H]2N)nc1Nc1cccc(-n2nccn2)c1
# Outline: as §1
# [13] = compound: NC1(c2ccc(-c3nc4ccn5c(=O)[nH]nc5c4cc3-c3ccccc3)cc2)CCC1
# Outline: as §1
# [14] = compound: NCC(=O)Nc1ccc(-n2nc(C(F)(F)F)cc2-c2ccc3c(ccc4ccccc43)c2)cc1
# Outline: as §1
# [15] = compound: Nc1ccccc1NC(=O)c1ccc(CNC(=O)OCc2cccnc2)cc1 [entinostat]
# Outline: as §1
# [16] = compound: O=C(CCCCCCC(=O)Nc1ccccc1)NO [vorinostat]
# Outline: as §1
# [17] = compound: O=C(CCCCCCNC(=O)c1cnc(N(c2ccccc2)c2ccccc2Cl)nc1)NO [citarinostat]
# Outline: as §1
# [18] = compound: O=C(O)c1ccc2c(c1)nc(Nc1cccc(Cl)c1)c1ccncc12 [silmitasertib]
# Outline: as §1
# [19] = compound: O=C1NC(=O)C(c2cnc3ccccn23)=C1c1cn2c3c(cc(F)cc13)CN(C(=O)N1CCCCC1)CC2
# Outline: as §1
# [20] = compound: c1cc(OCCN2CCCCC2)cc(-c2n[nH]c3ccc(-c4nnc[nH]4)cc23)c1
# Outline: as §1
# UniProt Q8NAV1, sequence (Q8NAV1 whole entry, looked up): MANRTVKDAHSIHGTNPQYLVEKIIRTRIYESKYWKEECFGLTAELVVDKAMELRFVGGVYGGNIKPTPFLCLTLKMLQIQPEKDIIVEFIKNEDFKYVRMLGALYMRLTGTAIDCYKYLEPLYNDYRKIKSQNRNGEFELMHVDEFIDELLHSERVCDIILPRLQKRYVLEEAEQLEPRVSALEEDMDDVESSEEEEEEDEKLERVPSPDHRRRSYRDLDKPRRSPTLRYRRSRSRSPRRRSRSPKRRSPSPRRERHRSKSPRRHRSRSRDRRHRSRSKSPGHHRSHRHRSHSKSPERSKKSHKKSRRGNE
# UniProt P53350, sequence (P53350 whole entry, looked up): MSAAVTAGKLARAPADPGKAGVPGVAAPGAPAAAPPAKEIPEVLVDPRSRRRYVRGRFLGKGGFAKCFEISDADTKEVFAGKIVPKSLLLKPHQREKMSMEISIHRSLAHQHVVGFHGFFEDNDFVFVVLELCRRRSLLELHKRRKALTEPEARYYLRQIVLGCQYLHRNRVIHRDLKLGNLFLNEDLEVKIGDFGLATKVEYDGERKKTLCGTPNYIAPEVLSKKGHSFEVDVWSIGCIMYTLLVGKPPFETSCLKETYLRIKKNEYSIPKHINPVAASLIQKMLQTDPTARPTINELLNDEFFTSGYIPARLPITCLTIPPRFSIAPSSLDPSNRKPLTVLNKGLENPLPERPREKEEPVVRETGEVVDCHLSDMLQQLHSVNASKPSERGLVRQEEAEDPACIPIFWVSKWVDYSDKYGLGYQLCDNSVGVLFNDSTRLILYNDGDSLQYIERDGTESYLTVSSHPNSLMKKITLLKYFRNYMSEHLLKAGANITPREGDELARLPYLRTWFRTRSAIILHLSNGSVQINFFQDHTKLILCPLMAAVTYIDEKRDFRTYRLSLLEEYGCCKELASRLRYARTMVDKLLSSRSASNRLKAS
# UniProt P50897, sequence (P50897 whole entry, looked up): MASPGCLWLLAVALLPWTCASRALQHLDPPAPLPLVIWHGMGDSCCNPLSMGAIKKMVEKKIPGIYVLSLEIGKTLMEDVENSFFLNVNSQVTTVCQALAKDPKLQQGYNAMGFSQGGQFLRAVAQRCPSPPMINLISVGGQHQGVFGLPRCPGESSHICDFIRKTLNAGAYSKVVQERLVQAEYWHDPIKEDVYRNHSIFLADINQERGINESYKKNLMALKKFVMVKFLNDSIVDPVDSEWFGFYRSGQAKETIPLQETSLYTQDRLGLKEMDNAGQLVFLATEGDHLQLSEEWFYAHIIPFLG
# UniProt P27986, sequence (P27986 whole entry, looked up): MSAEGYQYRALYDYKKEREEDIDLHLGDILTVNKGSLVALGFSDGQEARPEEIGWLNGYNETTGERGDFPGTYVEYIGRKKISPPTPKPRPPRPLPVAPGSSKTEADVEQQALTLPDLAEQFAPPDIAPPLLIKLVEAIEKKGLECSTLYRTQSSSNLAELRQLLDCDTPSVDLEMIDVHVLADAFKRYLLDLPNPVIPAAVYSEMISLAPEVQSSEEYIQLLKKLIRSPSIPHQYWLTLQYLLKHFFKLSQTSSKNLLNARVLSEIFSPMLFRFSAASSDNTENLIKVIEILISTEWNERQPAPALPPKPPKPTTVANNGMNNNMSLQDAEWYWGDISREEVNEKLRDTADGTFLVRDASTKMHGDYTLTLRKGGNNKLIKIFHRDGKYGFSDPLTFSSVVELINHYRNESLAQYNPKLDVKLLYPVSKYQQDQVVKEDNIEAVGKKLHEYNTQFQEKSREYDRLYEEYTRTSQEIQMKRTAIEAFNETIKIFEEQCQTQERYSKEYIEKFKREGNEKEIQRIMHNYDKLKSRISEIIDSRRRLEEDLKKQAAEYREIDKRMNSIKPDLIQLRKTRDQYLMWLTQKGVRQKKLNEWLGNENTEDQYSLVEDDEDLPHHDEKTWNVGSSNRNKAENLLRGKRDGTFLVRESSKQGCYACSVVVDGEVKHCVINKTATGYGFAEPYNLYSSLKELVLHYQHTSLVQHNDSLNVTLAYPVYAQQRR
# UniProt Q15054, sequence (Q15054 whole entry, looked up): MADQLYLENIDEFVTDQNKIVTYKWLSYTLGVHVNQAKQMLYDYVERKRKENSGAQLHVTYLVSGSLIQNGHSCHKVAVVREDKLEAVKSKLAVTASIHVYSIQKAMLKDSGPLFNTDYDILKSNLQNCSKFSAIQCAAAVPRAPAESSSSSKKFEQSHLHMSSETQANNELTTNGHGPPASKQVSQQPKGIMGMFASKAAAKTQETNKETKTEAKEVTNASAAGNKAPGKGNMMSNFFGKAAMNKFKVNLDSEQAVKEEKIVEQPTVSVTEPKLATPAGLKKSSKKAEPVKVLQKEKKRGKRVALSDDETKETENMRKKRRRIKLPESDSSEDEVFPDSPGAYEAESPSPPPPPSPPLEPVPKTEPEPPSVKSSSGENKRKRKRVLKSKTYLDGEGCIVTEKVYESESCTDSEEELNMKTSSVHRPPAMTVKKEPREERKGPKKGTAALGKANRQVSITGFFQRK
# UniProt Q9NP80, sequence (Q9NP80 whole entry, looked up): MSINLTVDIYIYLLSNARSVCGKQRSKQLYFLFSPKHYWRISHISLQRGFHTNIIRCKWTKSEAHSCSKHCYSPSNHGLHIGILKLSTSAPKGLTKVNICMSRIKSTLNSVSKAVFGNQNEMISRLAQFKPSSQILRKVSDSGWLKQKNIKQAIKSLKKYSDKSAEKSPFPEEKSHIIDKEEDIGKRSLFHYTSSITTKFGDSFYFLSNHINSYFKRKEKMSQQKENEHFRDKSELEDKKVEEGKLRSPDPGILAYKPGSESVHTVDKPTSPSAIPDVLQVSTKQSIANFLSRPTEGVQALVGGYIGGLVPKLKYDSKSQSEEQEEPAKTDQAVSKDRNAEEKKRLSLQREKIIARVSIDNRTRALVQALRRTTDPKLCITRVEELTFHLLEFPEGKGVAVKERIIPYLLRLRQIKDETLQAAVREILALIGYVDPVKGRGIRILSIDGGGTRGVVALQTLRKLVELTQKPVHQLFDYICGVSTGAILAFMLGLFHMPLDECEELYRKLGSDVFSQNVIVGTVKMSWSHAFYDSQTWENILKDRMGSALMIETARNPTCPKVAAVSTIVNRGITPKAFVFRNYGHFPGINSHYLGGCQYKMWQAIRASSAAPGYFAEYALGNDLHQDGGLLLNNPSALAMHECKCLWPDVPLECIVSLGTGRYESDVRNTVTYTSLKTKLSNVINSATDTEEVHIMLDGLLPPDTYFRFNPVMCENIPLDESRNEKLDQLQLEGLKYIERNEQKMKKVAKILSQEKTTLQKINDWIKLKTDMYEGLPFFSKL
# UniProt Q13523, sequence (Q13523 whole entry, looked up): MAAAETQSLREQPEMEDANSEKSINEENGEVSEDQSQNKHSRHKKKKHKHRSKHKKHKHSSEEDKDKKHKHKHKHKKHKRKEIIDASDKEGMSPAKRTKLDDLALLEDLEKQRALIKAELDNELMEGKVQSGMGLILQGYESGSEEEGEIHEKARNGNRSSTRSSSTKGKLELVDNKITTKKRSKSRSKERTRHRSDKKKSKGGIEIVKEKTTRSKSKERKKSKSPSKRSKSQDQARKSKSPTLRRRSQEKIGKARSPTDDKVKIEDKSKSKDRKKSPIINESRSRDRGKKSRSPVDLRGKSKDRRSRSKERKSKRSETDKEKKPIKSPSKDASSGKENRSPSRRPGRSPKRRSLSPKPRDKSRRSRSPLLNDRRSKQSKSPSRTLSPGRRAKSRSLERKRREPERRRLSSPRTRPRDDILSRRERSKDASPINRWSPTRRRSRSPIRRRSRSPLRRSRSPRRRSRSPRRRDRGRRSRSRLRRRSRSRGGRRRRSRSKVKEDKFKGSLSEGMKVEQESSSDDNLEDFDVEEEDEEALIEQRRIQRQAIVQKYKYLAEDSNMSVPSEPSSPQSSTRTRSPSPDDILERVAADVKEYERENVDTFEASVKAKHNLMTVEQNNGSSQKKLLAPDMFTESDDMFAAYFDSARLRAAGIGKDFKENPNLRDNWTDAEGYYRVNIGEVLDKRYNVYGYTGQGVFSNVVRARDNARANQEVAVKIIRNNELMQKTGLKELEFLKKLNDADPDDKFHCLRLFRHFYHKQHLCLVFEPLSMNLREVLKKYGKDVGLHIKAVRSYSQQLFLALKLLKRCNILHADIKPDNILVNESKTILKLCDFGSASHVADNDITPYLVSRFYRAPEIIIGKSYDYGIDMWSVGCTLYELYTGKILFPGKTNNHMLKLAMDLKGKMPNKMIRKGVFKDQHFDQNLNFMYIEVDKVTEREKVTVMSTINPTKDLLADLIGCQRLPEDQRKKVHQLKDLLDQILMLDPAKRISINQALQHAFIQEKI
# UniProt Q15366, sequence (Q15366 whole entry, looked up): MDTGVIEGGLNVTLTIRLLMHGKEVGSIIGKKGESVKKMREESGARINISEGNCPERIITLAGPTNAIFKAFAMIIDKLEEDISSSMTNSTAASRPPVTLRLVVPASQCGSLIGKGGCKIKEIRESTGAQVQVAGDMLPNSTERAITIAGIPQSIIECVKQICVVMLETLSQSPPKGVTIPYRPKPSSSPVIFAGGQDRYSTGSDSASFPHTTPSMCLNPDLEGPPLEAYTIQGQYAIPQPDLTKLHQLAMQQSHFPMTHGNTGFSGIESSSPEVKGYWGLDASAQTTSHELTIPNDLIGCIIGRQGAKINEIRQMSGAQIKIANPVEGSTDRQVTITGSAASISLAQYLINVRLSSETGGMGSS
# UniProt P51665, sequence (P51665 whole entry, looked up): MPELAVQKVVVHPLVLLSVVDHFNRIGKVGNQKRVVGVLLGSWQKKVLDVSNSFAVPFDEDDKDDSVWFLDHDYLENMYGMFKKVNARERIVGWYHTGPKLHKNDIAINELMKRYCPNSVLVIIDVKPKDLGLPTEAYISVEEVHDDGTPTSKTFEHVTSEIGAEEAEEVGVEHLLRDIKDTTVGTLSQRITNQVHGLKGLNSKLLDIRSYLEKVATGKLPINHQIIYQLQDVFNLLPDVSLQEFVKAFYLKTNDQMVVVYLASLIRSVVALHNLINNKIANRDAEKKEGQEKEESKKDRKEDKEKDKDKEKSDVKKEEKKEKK
# UniProt P06454, sequence (P06454 whole entry, looked up): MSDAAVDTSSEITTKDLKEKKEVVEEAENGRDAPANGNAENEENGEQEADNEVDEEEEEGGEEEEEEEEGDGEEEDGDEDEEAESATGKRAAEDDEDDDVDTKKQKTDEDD
Target,log2 fold change [1],log2 fold change [2],log2 fold change [3],log2 fold change [4],log2 fold change [5],log2 fold change [6],log2 fold change [7],log2 fold change [8],log2 fold change [9],log2 fold change [10],log2 fold change [11],log2 fold change [12],log2 fold change [13],log2 fold change [14],log2 fold change [15],log2 fold change [16],log2 fold change [17],log2 fold change [18],log2 fold change [19],log2 fold change [20]
PPT1 (UniProt P50897),-0.742 (active),0.011,0.021,0.02,0,-0.001,0.006,0.019,0.025,0.027,-0.049,-0.095,-0.338 (active),-0.096,-0.03,-0.036,0.053,0.019,-0.041,-0.041
POLR2I (UniProt P36954),-0.044,0.024,-0.026,0.233,0.079,0.338,-0.029,0.021,0.072,-0.054,-0.025,0.115,0.102,0.067,0.114,-0.243,-0.09,0.028,-0.091,-0.005
PRPF38A (UniProt Q8NAV1),0.048,0.025,-0.006,-0.871 (active),-0.033,-0.073,-0.011,-0.08,0.036,0.201,-0.039,-0.015,-0.105,-0.006,0.004,0.002,0.152,-0.212,0.095,-0.122
PKM (UniProt P14618),-0.023,-0.012,-0.011,-0.004,0.024,-0.009,0.015,0.006,0.005,0.035,0.01,-0.029,0.011,-0.025,-0.013,-0.009,0.016,-0.016,-0.032,-0.02
PIK3R1 (UniProt P27986),-0.061,0.029,-0.074,0.015,-0.117,0.108,0.009,-0.013,-0.026,0.017,-0.08,-0.056,-0.016,-0.021,-0.026,0.029,0.007,-0.013,0.028,0.126
PCBP2 isoform 3 (UniProt Q15366),0.037,0.083,-0.095,-0.156,-0.132,-0.058,0.007,0.018,-0.08,0.004,0.001,-0.074,-0.102,-0.088,0.062,0.099,0.104,0.019,-0.015,-0.023
PLA2G15 (UniProt Q8NCC3),-0.175,0.05,-0.001,-0.025,-0.036,-0.028,0.002,0.09,0.084,-0.05,0.06,-0.042,-0.023,0.001,0.056,0.073,0.279 (active),0.076,-0.074,-0.008
PPP1R14A (UniProt Q96A00),-0.058,0.026,-0.01,0.013,0.019,0.026,0.076,-0.055,0,0.033,-0.051,0.101,0.02,0.029,0,0.105,0,-0.089,-0.014,0.018
PEF1 (UniProt Q9UBV8),-0.106,0.089,-0.005,0.012,-0.047,-0.013,0.132,0.113,-0.126,0.099,-0.029,-0.026,-0.219,-0.036,0.128,0.01,0.045,0.028,-0.103,-0.02
PLCB3 (UniProt Q01970),-0.059,-0.084,-0.104,0.033,-0.092,-0.006,-0.006,0.061,-0.039,0.003,-0.005,-0.086,-0.141,-0.023,0.037,-0.008,-0.007,0.008,0.005,0.064
PSMA3 (UniProt P25788),0.06,0.003,0.041,0.041,0.029,0.008,-0.003,-0.005,0.006,-0.016,0.03,0.022,0.071,0.058,-0.027,-0.029,0.005,-0.002,0.102,-0.056
POLD3 (UniProt Q15054),0.846,0.058,-0.014,-0.052,-0.068,0.096,0.028,0.044,-0.01,0.024,0.035,-0.143,-0.107,-0.108,0.134,-0.008,0.003,-0.022,-0.013,0.109
POLA1 (UniProt P09884),0.021,0.021,-0.043,-0.033,-0.173,0.01,0.019,0.014,-0.091,0.064,-0.014,-0.068,-0.225,-0.04,0.07,0.054,0.155,0.021,-0.113,0.227
PSMD7 (UniProt P51665),0.075,0.009,0.014,0.065,0.054,-0.033,-0.116,-0.01,0.079,0.019,-0.04,0.001,-0.035,0.029,-0.049,-0.002,-0.048,0.016,0.051,-0.089
PC (UniProt P11498),0.096,0.102,-0.014,0.121,0.005,-0.007,0.047,0.074,-0.097,0.024,-0.025,0.027,-0.084,0.004,-0.003,-0.044,0.053,-0.122,-0.099,0.112
PRPF4B (UniProt Q13523),0.188,-0.096,0.153,-0.626 (active),0.081,-0.163,0.005,-0.056,0.117,0.069,-0.057,-0.075,-0.022,-0.065,-0.008,0.025,0.033,0.01,0.055,-0.328 (active)
PTMA (UniProt P06454),-0.076,-0.047,0.023,0.001,-0.01,-0.031,0.177,-0.147,-0.02,0.109,0.279,0.2,0.217,0.157,0.052,-0.026,-0.018,-0.628 (active),0.021,0.099
PEX7 (UniProt O00628),0.101,-0.025,-0.047,0.048,-0.025,-0.007,0.05,0.04,0.034,0.085,-0.017,-0.031,-0.022,-0.03,-0.077,0.013,0.074,-0.017,-0.051,0.042
PNPLA8 (UniProt Q9NP80),-0.04,-0.13,0.036,-0.026,-0.055,0.038,0.036,-0.063,0.053,0.095,-0.035,0.007,-0.038,-0.038,-0.031,0.111,0.049,-0.036,-0.017,-0.052
POLR2D (UniProt O15514),0.009,-0.076,-0.028,0.122,-0.013,0.202,-0.036,0.034,-0.01,0.052,0.04,0.145,-0.016,0.022,-0.026,-0.133,-0.078,0.049,-0.015,-0.06
PTTG1 (UniProt O95997),0.062,0.021,-0.025,-0.011,0.031,-0.116,0.024,-0.066,-0.013,0.033,-0.006,-0.098,-0.015,-0.071,0.035,-0.043,0.027,-0.002,-0.023,-0.128
PARG (UniProt Q86W56),0.166,0.118,0.004,-0.123,-0.162,-0.025,0.093,-0.015,-0.061,0.061,0.141,0.001,-0.113,-0.013,0.12,0.157,0.067,0.048,0.065,-0.091
PLK1 (UniProt P53350),-0.048,0.003,-0.062,-1.37 (active),-0.125,0.152,0.006,-0.013,0.019,0.003,-0.399 (active),0.033,-0.024,0.005,-0.005,0.002,0.019,-0.135,0.032,-0.103
POLR2A (UniProt P24928),-0.019,-0.014,-0.039,0.24,-0.066,0.511 (active),0,-0.037,0.004,0.038,-0.057,0.121,-0.049,-0.094,0.049,-0.067,-0.062,0.086,0.059,-0.05
